Screening results deposited in PubChem by several laboratories.
CRFR2-BP ag: agonists of CRF-BP/CRF-R2 complex, primary screen, cell-based, HEK293, calcium dye fluorescence, uHTS; CRF-binding protein / CRF receptor 2 complex (human); calcium dye fluorescence (FLIPR); percent of saturating CRF peptide response; activation, % at 13.2 µM; hit rate 0.46% among 350,000; AID 588473, 2011;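 active = activation of at least 50%, plus an integration ratio under a set limit after plate pattern correction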;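 note: plate controls were neutral control wells without compound for no effect and CRF at EC100 for full effect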
MEKK2 WT-MEK5: modulators of MEK5 binding to wildtype MEKK2, primary screen, biochemical, multiplex bead flow cytometry, Alexa488-MEK5. hit rate 1.1% among 290,000. Alexa488-MEK5 binding to MEKK2 WT; actives lie on both sides. binding response (% of control), % at 10 µM. Mitogen-activated protein kinase kinase kinase 2 (Homo sapiens), Q9Y2U5. AID 1531, 2009; in the data active = binding response below about 67% or above about 130%
MEKK3 PB1 HTS: modulators of MEKK3-MEK5 PB1 binding, primary screen, biochemical, wildtype MEKK3, multiplex bead flow cytometry, Alexa488-MEK5. binding response (% of control), % at 10 µM. bead-based flow cytometry, Alexa488-MEK5 binding to MEKK3; actives lie on both sides; 0 = blocked by unlabeled MEK5, 100 = vehicle. AID 1529, 2009. Mitogen-activated protein kinase kinase kinase 3 (Homo sapiens), Q99759. hit rate 1.4% among 290,000;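 active = binding response more than 3 SD above or below the average of its plate-row segment, actives on both sides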;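 note: Alexa488 bead fluorescence after subtracting the streptavidin-only scavenger bead signal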
MEKK2mut PB1 HTS: MEK5 binding signal on mutant MEKK2 PB1, primary screen, biochemical, multiplex bead flow cytometry, Alexa488-MEK5; Alexa488-MEK5 binding to MEKK2 mutant; percent response, % at 10 µM; hit rate 0.35% among 290,000; AID 1530, 2009; in the data active = percent response above about 24%, passing the limit was not always enough
ABCB6 inh MLPCN: ABCB6 transporter inhibitors, primary screen, K562-ABCB6 cells, flow cytometry, MLPCN library | ATP-binding cassette sub-family B member 6 (Homo sapiens), Q9NP58 | K562-ABCB6 porphyrin accumulation, 1 h; stronger effect = lower value | fluorescence ratio to DMSO, % at 10 µM | hit rate 0.19% among 360,000;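 active = fluorescence ratio to DMSO below 75%, the collection mean minus 3 SD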;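 note: signal is porphyrin accumulated inside mitochondria; 100% equals median channel fluorescence of DMSO control wells; lower ratio means ABCB6 inhibition with less porphyrin fluorescence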
Target sequence (Q9NP58 whole entry, looked up): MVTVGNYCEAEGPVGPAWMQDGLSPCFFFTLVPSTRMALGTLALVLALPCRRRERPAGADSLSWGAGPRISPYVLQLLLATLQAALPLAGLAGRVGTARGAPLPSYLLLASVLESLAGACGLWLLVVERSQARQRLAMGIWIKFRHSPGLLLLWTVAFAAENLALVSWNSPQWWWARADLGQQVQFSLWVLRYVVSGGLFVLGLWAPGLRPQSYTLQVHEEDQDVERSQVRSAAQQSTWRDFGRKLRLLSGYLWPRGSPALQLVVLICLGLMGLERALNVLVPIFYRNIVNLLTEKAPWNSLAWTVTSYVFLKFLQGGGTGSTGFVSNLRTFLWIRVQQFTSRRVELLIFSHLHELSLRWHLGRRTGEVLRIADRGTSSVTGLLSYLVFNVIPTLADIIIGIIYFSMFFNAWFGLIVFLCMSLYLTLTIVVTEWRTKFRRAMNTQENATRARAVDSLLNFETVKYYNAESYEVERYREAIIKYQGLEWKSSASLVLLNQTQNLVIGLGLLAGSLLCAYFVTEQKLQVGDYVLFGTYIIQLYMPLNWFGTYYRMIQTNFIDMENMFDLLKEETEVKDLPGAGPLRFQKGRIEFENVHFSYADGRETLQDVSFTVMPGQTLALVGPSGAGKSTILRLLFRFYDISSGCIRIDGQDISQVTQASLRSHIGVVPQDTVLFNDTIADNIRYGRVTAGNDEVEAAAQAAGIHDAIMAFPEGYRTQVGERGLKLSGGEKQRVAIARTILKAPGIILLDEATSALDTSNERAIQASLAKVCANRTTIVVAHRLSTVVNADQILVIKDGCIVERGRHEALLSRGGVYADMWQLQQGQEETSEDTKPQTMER
CRFR2-BP antag: antagonists of CRF-BP/CRF-R2 complex, primary screen, cell-based, HEK293, calcium dye fluorescence, uHTS; hit rate 0.59% among 350,000; inhibition, % at 11.8 µM; CRF-induced calcium fluorescence;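 active = inhibition of the ligand-induced calcium signal above about 50% at the single tested concentration, limit read from the data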
ABCB6 blocker 1: ABCB6 transporter inhibitors, confirmation, K562-ABCB6 cells, flow cytometry, cherry pick 1. K562-ABCB6 porphyrin accumulation, 1 h; stronger effect = lower value. 700 tested, under 10 active. ratio response (% of DMSO), % at 10 µM. shares compounds with ABCB6 inh MLPCN;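 active = repeat-averaged ratio response below 75% of DMSO, the collection mean minus 3 SD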;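 note: median porphyrin fluorescence at 575 nm with 488 nm excitation from mitochondria; lower ratio means less porphyrin signal so ABCB6 inhibition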
The depositor's hits bear a star; nt = no result given. Rows were chosen to be rich in hits. Some 2.9% of all compounds tested hit in one or more screens of this group.

SMILES	CRFR2-BP ag	MEKK2 WT-MEK5	MEKK3 PB1 HTS	MEKK2mut PB1 HTS	ABCB6 inh MLPCN	CRFR2-BP antag	ABCB6 blocker 1
COc1ccccc1-c1nnc(SC/C(O)=C(\C#N)c2nc3ccccc3[nH]2)n1C1CCCCC1	3	95	101	-1	71*	-38	102
COc1ccc(OCCN2CCCC2)cc1Nc1nnc(Cl)c(Nc2ccccc2S(C)(=O)=O)n1	-1	nt	nt	nt	91	2	nt
CC(C)CC(=O)OCC(=O)Nc1ccccc1Sc1ccccc1	0	101	105	-1	74*	34	99
CC(C)(C)c1ccc(CC(=O)N2CCC2(C)C(=O)NS(=O)(=O)c2cccc(C#N)c2)cc1 (stereo not given)	nt	nt	nt	nt	61*	nt	102
CCN(CC)S(=O)(=O)c1ccc2[nH]c(=O)cc(C(=O)NCC3CCCO3)c2c1 (stereo not given)	-1	nt	nt	nt	97	12	nt
Cc1ccsc1-c1nc(CN2CCN(C)C(=O)[C@@H]2C)c(C)o1	0	103	101	-3	91	16	nt
COc1ccccc1Oc1ncnc2c1oc1ccccc12	0	77	82	-14	69*	-9	100
CC1(C(=O)NS(=O)(=O)c2cccc(C#N)c2)CCN1C(=O)Cc1ccccc1Cl (stereo not given)	nt	nt	nt	nt	97	nt	100
CC1(C(=O)NS(=O)(=O)c2cccc(F)c2)CCN1C(=O)Cc1ccccc1Cl (stereo not given)	nt	nt	nt	nt	95	nt	98
COC(=O)[C@@H](Cc1c[nH]c2ccccc12)NC(=O)CCC(=O)c1ccc(Br)cc1	-4	108	107	8	97	-5	nt
CC1(C(=O)NS(=O)(=O)c2ccc(F)cc2F)CCN1C(=O)Cc1cccc2ccccc12 (stereo not given)	nt	nt	nt	nt	97	nt	100
Cc1ccc(F)c(S(=O)(=O)NC(=O)C2(C)CCN2C(=O)Cc2cc(F)ccc2F)c1 (stereo not given)	nt	nt	nt	nt	102	nt	98
CC(C)(C)OC(=O)N1Cc2ccccc2C[C@H]1C(=O)NC1CCCC1	0	106	106	4	85	8	nt
COc1ccccc1CN(C)C(=O)C(c1ccccc1)c1ccccc1	-2	106	108	7	73*	57*	100
CCOC(=O)c1ccc(NC(=S)N(CCCN2CCCC2)Cc2cccs2)cc1	8	124	107	9	79	-7	nt
Nc1ccc(Oc2ncccn2)c(Cl)c1	1	98	97	-1	102	-1	nt
O=C1[C@@H]2Cc3ccccc3CN2C(=O)N1c1cccc(F)c1	-1	95	100	-3	96	1	nt
COc1ccc(N(CC(=O)Nc2c(C)n(C)n(-c3ccccc3)c2=O)S(=O)(=O)c2ccc(C)cc2)cc1	-7	92	101	-8	72*	42	100
Cc1cc2cc(CNC(=O)C(C)Oc3ccccc3)ccc2n1C (stereo not given)	5	107	115	18	124	-18	nt
O=C(O)c1ccc(NC(=S)NC(=O)c2cccc(COc3ccccc3)c2)cc1	-1	89	103	-6	92	19	nt
c1cncc(-c2ccc3ncnc(NCc4cccs4)c3c2)c1	0	nt	nt	nt	95	0	nt
CC(=O)Nc1cccc(-c2ccnc3c2CC(C)(C(=O)Nc2ccc4c(c2)OCO4)O3)c1 (stereo not given)	nt	nt	nt	nt	105	nt	102
